This is part of a sample that, as a whole, favours compounds with a hit. Of some 79,000 tested, about 15% had one in any assay. Calls of active or inactive are those of the source. Cut-off read from the data, not from the text of the source: active = growth inhibition above about 70%; inactive = the rest.
Assays:
[1] = NCI Yeast Anticancer Drug Screen. Data for the rad52 strain (AID 147);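 note: 0% = growth of vehicle-treated control cultures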; settings: S. cerevisiae rad52 mutant growth inhibition, hits give high values
Procedure, shortened: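 Genetically altered yeast (DNA damage repair defect) treated with compound; inhibition calculated relative to vehicle.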

[2] = NCI Yeast Anticancer Drug Screen. Data for the wt1 strain (AID 149);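 note: 0% = growth of vehicle-treated wt1 cultures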; settings: S. cerevisiae wt1 strain (SPY 50644) growth inhibition, hits give high values
Procedure, shortened: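 Using yeast strain wt1, compound-induced growth inhibition was determined against vehicle-treated cultures.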

[3] = NCI Yeast Anticancer Drug Screen. Data for the rad50EPP+ strain (AID 151);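 note: 0% = growth of vehicle-treated control cultures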; settings: S. cerevisiae rad50 mutant strain, hits give high values
Procedure, shortened: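 Strain rad50EPP+; compound exposure; % growth inhibition vs vehicle.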

[4] = NCI Yeast Anticancer Drug Screen. Data for the mgt1 strain (AID 153); settings: S. cerevisiae mgt1 mutant growth inhibition, hits give high values
Procedure, shortened: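 Read-out: yeast growth inhibition vs vehicle control. Strain mgt1, drawn from a panel altered in DNA damage repair or cell cycle control.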

[5] = NCI Yeast Anticancer Drug Screen. Data for the rad50 strain (AID 155);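 note: 0% = growth of vehicle-only cultures of the same strain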; settings: S. cerevisiae rad50 strain growth inhibition, hits give high values
Procedure, shortened: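 Relative growth inhibition (compound vs vehicle) was measured in yeast with a defined repair-gene alteration.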

[6] = NCI Yeast Anticancer Drug Screen. Data for the mec2-1 strain (AID 157); settings: S. cerevisiae mec2-1 strain, hits give high values
Procedure, shortened: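 Cells of the genetically defined mec2-1 yeast strain are incubated with test compound. Inhibition of growth is calculated against vehicle-treated controls.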

[7] = NCI Yeast Anticancer Drug Screen. Data for the rad14 strain (AID 159);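 note: 0% = growth of vehicle-treated control cultures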; settings: S. cerevisiae rad14 strain growth inhibition, hits give high values
Procedure, shortened: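 Screen for anticancer potential: a yeast strain altered in DNA damage repair is grown with compound, and reduced growth is quantified against vehicle controls.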

[8] = NCI Yeast Anticancer Drug Screen. Data for the sgs1 mgt1 strain (AID 161);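 note: 0% = growth of cultures given vehicle only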; settings: S. cerevisiae sgs1 mgt1 strain, hits give high values
Procedure, shortened: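 Inhibition of yeast growth, normalised to vehicle-treated controls, is reported for a strain bearing genetic alterations in DNA damage repair.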

[9] = NCI Yeast Anticancer Drug Screen. Data for the CLN2oe strain (AID 163);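 note: 0% = growth of vehicle-only control cultures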; settings: S. cerevisiae CLN2oe strain, hits give high values
Procedure, shortened: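 Strain altered in cell-cycle control, incubated with compound; growth compared to solvent-treated controls.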

[10] = NCI Yeast Anticancer Drug Screen. Data for the cln2 rad14 strain (AID 165);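 note: 0% = growth equal to vehicle treated cultures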; settings: S. cerevisiae cln2 rad14 strain, hits give high values
Procedure, shortened: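 The screen exposed genetically defined yeast (cln2 rad14) to test compounds and scored growth inhibition relative to vehicle-treated controls.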

[11] = NCI Yeast Anticancer Drug Screen. Data for the bub3 strain (AID 167); settings: S. cerevisiae bub3 mutant strain, hits give high values
Procedure, shortened: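 Screening used yeast with an engineered genetic alteration affecting cell cycle control. Compound-exposed cultures were compared with vehicle cultures, and reduced growth was taken as inhibition.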

[12] = NCI Yeast Anticancer Drug Screen. Data for the wt2 strain (AID 169);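 note: 0% = growth of vehicle-treated yeast cultures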; settings: S. cerevisiae wt2 strain growth inhibition, hits give high values
Procedure, shortened: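 Steps: yeast strain treated with compound; growth recorded; inhibition calculated relative to cultures given vehicle alone.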

[13] = NCI Yeast Anticancer Drug Screen. Data for the sgs1 strain (AID 173);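 note: 0% = growth of vehicle-only control cultures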; settings: S. cerevisiae sgs1 mutant, hits give high values
Procedure, shortened: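 Inhibition of yeast growth served as the measure. The mutant strain was treated with each compound, and growth was normalised to cultures receiving vehicle alone.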

[14] = NCI Yeast Anticancer Drug Screen. Data for the rad18 strain (AID 177); settings: S. cerevisiae rad18 mutant growth inhibition, hits give high values
Procedure, shortened: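 Inhibition values reflect reduced yeast growth compared with vehicle-treated controls, using a strain engineered with a DNA damage repair defect.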

[15] = NCI Yeast Anticancer Drug Screen. Data for the mlh1 strain (AID 171);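 note: 0% = growth of vehicle-treated control cultures of the same strain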; settings: S. cerevisiae mlh1 strain growth inhibition, hits give high values
Procedure, shortened: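 Yeast screen: mutant strain plus compound, growth scored against vehicle control wells.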

[16] = NCI Yeast Anticancer Drug Screen. Data for the mlh1 rad18 strain (AID 175); settings: S. cerevisiae mlh1 rad18 strain growth inhibition, hits give high values
Procedure, shortened: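 Compound-treated yeast growth, normalised to vehicle controls. Strain bears defined DNA repair mutations.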

[17] = at 5.0 µM (retest, dose inferred, filed as 0.5)
[18] = at 50.0 µM (retest, dose inferred, filed as 5.0)

Measured: growth inhibition

O=C(CNS(=O)(=O)Cc1ccccc1)NNc1ccccc1
active: [5]; at 50.0 µM 75.8% | [8]; [18] 71% | [14]; at 100.0 µM 83%
inactive: [1]; at 1.2 µM -1% | [1]; at 3.7 µM 2% | [1]; at 11.0 µM 12% | [1]; at 33.0 µM 35% | [1]; at 100.0 µM 44% | [2]; at 1.2 µM -1% | [2]; at 3.7 µM 5% | [2]; at 11.0 µM 4% | [2]; at 33.0 µM 23% | [2]; at 100.0 µM 36% | [3]; at 1.2 µM 2% | [3]; at 3.7 µM 4% | [3]; at 11.0 µM 22% | [3]; at 33.0 µM 43% | [3]; at 100.0 µM 58% | [4]; at 1.2 µM -1% | [4]; at 3.7 µM 12% | [4]; at 11.0 µM 14% | [4]; at 33.0 µM 16% | [4]; at 100.0 µM 16% | [5]; at 1.2 µM 2% | [5]; at 3.7 µM 4% | [5]; [17] 13% | [5]; at 11.0 µM 9% | [5]; at 33.0 µM 17% | [5]; [18] 64% | [5]; at 100.0 µM 24% | [6]; at 1.2 µM -1% | [6]; at 3.7 µM 0% | [6]; [17] -3% | [6]; at 11.0 µM 7% | [6]; at 33.0 µM 14% | [6]; [18] 9% | [6]; at 50.0 µM 62.5% | [6]; at 100.0 µM 16% | [7]; at 1.2 µM 0% | [7]; at 3.7 µM 3% | [7]; at 11.0 µM 6% | [7]; at 33.0 µM 13% | [7]; at 100.0 µM 20% | [8]; [17] 28% | [8]; at 50.0 µM 63.6% | [9]; at 1.2 µM 5% | [9]; at 3.7 µM 5% | [9]; at 11.0 µM 24% | [9]; at 33.0 µM 39% | [9]; at 100.0 µM 39% | [10]; [17] 8% | [10]; [18] 33% | [10]; at 50.0 µM 60% | [11]; at 1.2 µM 1% | [11]; at 3.7 µM 0% | [11]; [17] 5% | [11]; at 11.0 µM 2% | [11]; at 33.0 µM 8% | [11]; [18] 29% | [11]; at 50.0 µM 69.3% | [11]; at 100.0 µM 10% | [12]; at 1.2 µM 1% | [12]; at 3.7 µM 2% | [12]; at 11.0 µM 11% | [12]; at 33.0 µM 30% | [12]; at 100.0 µM 38% | [13]; at 1.2 µM -1% | [13]; at 3.7 µM -1% | [13]; at 11.0 µM 8% | [13]; at 33.0 µM 36% | [13]; at 100.0 µM 54% | [14]; at 1.2 µM 4% | [14]; at 3.7 µM 5% | [14]; at 11.0 µM 23% | [14]; at 33.0 µM 63%

CN(CC(=O)O)c1ccc(/C=C/c2ccnc3ccccc23)cc1
inactive: [1]; at 1.2 µM -3% | [1]; at 3.7 µM -5% | [1]; at 11.0 µM -2% | [1]; at 33.0 µM 13% | [1]; at 100.0 µM 41% | [2]; at 1.2 µM -2% | [2]; at 3.7 µM -3% | [2]; at 11.0 µM -4% | [2]; at 33.0 µM -8% | [2]; at 100.0 µM -6% | [3]; at 1.2 µM -9% | [3]; at 3.7 µM 3% | [3]; at 11.0 µM 8% | [3]; at 33.0 µM 35% | [4]; at 1.2 µM 0% | [4]; at 3.7 µM 0% | [4]; at 11.0 µM -2% | [4]; at 33.0 µM -2% | [4]; at 100.0 µM 39% | [5]; at 1.2 µM -1% | [5]; at 3.7 µM -1% | [5]; [17] 23% | [5]; at 11.0 µM 2% | [5]; at 33.0 µM 11% | [5]; [18] 24% | [5]; at 50.0 µM 14.7% | [5]; at 100.0 µM 31% | [6]; at 1.2 µM -5% | [6]; at 3.7 µM -4% | [6]; [17] 6% | [6]; at 11.0 µM -5% | [6]; at 33.0 µM -3% | [6]; [18] 12% | [6]; at 50.0 µM 33.5% | [6]; at 100.0 µM 16% | [7]; at 1.2 µM -3% | [7]; at 3.7 µM -5% | [7]; at 11.0 µM -2% | [7]; at 33.0 µM 6% | [7]; at 100.0 µM 32% | [8]; [17] 5% | [8]; at 50.0 µM 59.2% | [9]; at 1.2 µM -3% | [9]; at 3.7 µM -4% | [9]; at 11.0 µM -9% | [9]; at 33.0 µM -15% | [9]; at 100.0 µM -12% | [10]; [17] -2% | [10]; [18] 22% | [10]; at 50.0 µM -46.4% | [11]; at 1.2 µM -3% | [11]; at 3.7 µM -4% | [11]; [17] 6% | [11]; at 11.0 µM -5% | [11]; at 33.0 µM -8% | [11]; [18] 20% | [11]; at 50.0 µM 51.9% | [11]; at 100.0 µM 12% | [12]; at 1.2 µM -4% | [12]; at 3.7 µM -4% | [12]; at 11.0 µM -5% | [12]; at 33.0 µM -3% | [12]; at 100.0 µM 37% | [15]; at 1.2 µM -1% | [15]; at 3.7 µM 2% | [15]; at 11.0 µM 3% | [15]; at 33.0 µM 7% | [15]; at 100.0 µM 41% | [13]; at 1.2 µM -2% | [13]; at 3.7 µM 0% | [13]; at 11.0 µM 4% | [13]; at 33.0 µM 22% | [13]; at 100.0 µM 65% | [16]; [17] 30% | [16]; at 50.0 µM 50.4% | [14]; at 1.2 µM 1% | [14]; at 3.7 µM 5% | [14]; at 11.0 µM 10%
active: [3]; at 100.0 µM 83% | [8]; [18] 80% | [16]; [18] 88% | [14]; at 33.0 µM 78% | [14]; at 100.0 µM 91%

Source: PubChem BioAssay (NCI)
